According to PubChem BioAssay (NCI):
This is part of a sample that, as a whole, favours compounds with a hit. Of some 79,000 tested, about 15% had one in any assay. The source made the active and inactive calls. Rule as the data show it: active = growth inhibition above about 70%; inactive = the rest.

What was measured:
[1] = NCI Yeast Anticancer Drug Screen. Data for the wt1 strain (AID 149);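 also: 0% = growth of vehicle-treated wt1 cultures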; conditions: S. cerevisiae wt1 strain (SPY 50644) growth inhibition, stronger effect = higher value
Procedure, shortened: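 The wt1 strain was treated with compounds, and growth was compared with vehicle-treated cultures to give inhibition.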

[2] = NCI Yeast Anticancer Drug Screen. Data for the rad50EPP+ strain (AID 151);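 also: 0% = growth of vehicle-treated control cultures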; conditions: S. cerevisiae rad50 mutant strain, stronger effect = higher value
Procedure, shortened: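 One strain with a rad50 alteration (rad50EPP+) was compound-treated, its growth then compared to that of vehicle controls.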

[3] = NCI Yeast Anticancer Drug Screen. Data for the mgt1 strain (AID 153); conditions: S. cerevisiae mgt1 mutant growth inhibition, stronger effect = higher value
Procedure, shortened: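 After exposure of the mgt1 yeast mutant to compound, growth was measured and reported as inhibition compared with vehicle controls.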

[4] = NCI Yeast Anticancer Drug Screen. Data for the rad50 strain (AID 155);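 also: 0% = growth of vehicle-only cultures of the same strain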; conditions: S. cerevisiae rad50 strain growth inhibition, stronger effect = higher value
Procedure, shortened: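 Cells are treated with compound, grown, and their growth is then scored against vehicle-only cultures of the same repair-deficient yeast strain.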

[5] = NCI Yeast Anticancer Drug Screen. Data for the mec2-1 strain (AID 157); conditions: S. cerevisiae mec2-1 strain, stronger effect = higher value
Procedure, shortened: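 Test agents were screened against the mec2-1 yeast strain, with defined DNA repair or cell cycle alteration. Growth was scored as inhibition against vehicle-only controls.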

[6] = NCI Yeast Anticancer Drug Screen. Data for the rad14 strain (AID 159);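 also: 0% = growth of vehicle-treated control cultures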; conditions: S. cerevisiae rad14 strain growth inhibition, stronger effect = higher value
Procedure, shortened: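 Readout: yeast growth inhibition, referenced to vehicle-only cultures. Strain bears a defined alteration in DNA damage repair.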

[7] = NCI Yeast Anticancer Drug Screen. Data for the sgs1 mgt1 strain (AID 161);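 also: 0% = growth of cultures given vehicle only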; conditions: S. cerevisiae sgs1 mgt1 strain, stronger effect = higher value
Procedure, shortened: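 Read-out: growth inhibition vs vehicle controls. Cells: mutant yeast strain deficient in DNA damage repair.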

[8] = NCI Yeast Anticancer Drug Screen. Data for the CLN2oe strain (AID 163);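 also: 0% = growth of vehicle-only control cultures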; conditions: S. cerevisiae CLN2oe strain, stronger effect = higher value
Procedure, shortened: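 Here, growth inhibition in a cell-cycle-altered yeast strain after compound exposure was quantified against vehicle control growth.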

[9] = NCI Yeast Anticancer Drug Screen. Data for the cln2 rad14 strain (AID 165);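 also: 0% = growth equal to vehicle treated cultures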; conditions: S. cerevisiae cln2 rad14 strain, stronger effect = higher value
Procedure, shortened: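 Growth of compound-exposed yeast (cln2 rad14 genotype) measured and expressed as inhibition relative to vehicle.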

[10] = NCI Yeast Anticancer Drug Screen. Data for the bub3 strain (AID 167); conditions: S. cerevisiae bub3 mutant strain, stronger effect = higher value
Procedure, shortened: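 Part of a panel of yeast mutants defective in DNA damage repair or cell cycle regulation. Each strain is grown with compound, and inhibition is calculated relative to solvent-treated cultures.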

[11] = NCI Yeast Anticancer Drug Screen. Data for the wt2 strain (AID 169);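 also: 0% = growth of vehicle-treated yeast cultures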; conditions: S. cerevisiae wt2 strain growth inhibition, stronger effect = higher value
Procedure, shortened: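 Genetically defined yeast strains from a DNA-repair/cell-cycle panel were used. Compound-exposed yeast growth was measured, and the inhibition was calculated relative to vehicle treatment.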

[12] = NCI Yeast Anticancer Drug Screen. Data for the mlh1 strain (AID 171);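 also: 0% = growth of vehicle-treated control cultures of the same strain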; conditions: S. cerevisiae mlh1 strain growth inhibition, stronger effect = higher value
Procedure, shortened: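 Here the genetically defined yeast mutant is grown with each compound, and the extent to which its growth falls below that of vehicle-exposed cells is reported.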

[13] = NCI Yeast Anticancer Drug Screen. Data for the sgs1 strain (AID 173);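 also: 0% = growth of vehicle-only control cultures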; conditions: S. cerevisiae sgs1 mutant, stronger effect = higher value
Procedure, shortened: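 Relative growth inhibition, referenced to vehicle, was determined in a yeast strain with a defined alteration affecting DNA damage repair or cell cycle control after compound exposure.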

[14] = NCI Yeast Anticancer Drug Screen. Data for the mlh1 rad18 strain (AID 175); conditions: S. cerevisiae mlh1 rad18 strain growth inhibition, stronger effect = higher value
Procedure, shortened: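 In this whole-cell yeast screen, a strain with altered DNA damage repair is challenged with compound, and its growth is measured against matched vehicle-treated controls.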

[15] = NCI Yeast Anticancer Drug Screen. Data for the rad18 strain (AID 177); conditions: S. cerevisiae rad18 mutant growth inhibition, stronger effect = higher value
Procedure, shortened: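 Screen uses a yeast strain with a defined lesion in DNA damage repair; compound effect is read as loss of growth compared to untreated vehicle cultures.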

[16] = at 5.0 µM (retest, dose inferred, filed as 0.5)
[17] = at 50.0 µM (retest, dose inferred, filed as 5.0)

Measured: growth inhibition

CCCCCCC(CCl)c1sc(-c2csc(CCNC(=O)OC(C)(C)C)n2)nc1C(=O)OC (stereo unspecified)
inactive: [1]; at 1.2 µM -1% | [1]; at 3.7 µM -4% | [1]; at 11.0 µM -5% | [1]; at 33.0 µM -5% | [1]; at 100.0 µM 30% | [2]; at 1.2 µM -1% | [2]; at 3.7 µM 1% | [2]; at 11.0 µM 2% | [2]; at 33.0 µM 4% | [2]; at 100.0 µM 19% | [3]; at 1.2 µM -1% | [3]; at 3.7 µM -3% | [3]; at 11.0 µM -6% | [3]; at 33.0 µM 2% | [4]; at 1.2 µM -1% | [4]; at 3.7 µM 1% | [4]; [16] -23% | [4]; at 11.0 µM 5% | [4]; at 33.0 µM 24% | [4]; [17] 11% | [4]; at 50.0 µM -2.85% | [5]; at 1.2 µM 0% | [5]; at 3.7 µM -3% | [5]; [16] -11% | [5]; at 11.0 µM 0% | [5]; at 33.0 µM 6% | [5]; [17] 39% | [5]; at 50.0 µM 30.1% | [6]; at 1.2 µM 0% | [6]; at 3.7 µM 1% | [6]; at 11.0 µM 6% | [6]; at 33.0 µM 23% | [7]; [16] 17% | [7]; [17] 27% | [7]; at 50.0 µM -13.5% | [8]; at 1.2 µM -3% | [8]; at 3.7 µM -2% | [8]; at 11.0 µM -9% | [8]; at 33.0 µM -10% | [8]; at 100.0 µM 66% | [9]; [16] 47% | [9]; [17] -2% | [9]; at 50.0 µM -42.5% | [10]; at 1.2 µM -1% | [10]; at 3.7 µM 0% | [10]; [16] -21% | [10]; at 11.0 µM 2% | [10]; at 33.0 µM 8% | [10]; [17] 47% | [10]; at 50.0 µM 9.85% | [11]; at 1.2 µM -3% | [11]; at 3.7 µM -5% | [11]; at 11.0 µM -5% | [11]; at 33.0 µM -6% | [12]; at 1.2 µM -3% | [12]; at 3.7 µM -2% | [12]; at 11.0 µM -4% | [12]; at 33.0 µM -1% | [13]; at 1.2 µM -2% | [13]; at 3.7 µM 0% | [13]; at 11.0 µM 1% | [13]; at 33.0 µM 14% | [14]; [16] -15% | [14]; at 50.0 µM 43.5% | [15]; at 1.2 µM -2% | [15]; at 3.7 µM 2% | [15]; at 11.0 µM 16% | [15]; at 33.0 µM 65%
active: [3]; at 100.0 µM 98% | [4]; at 100.0 µM 97% | [5]; at 100.0 µM 96% | [6]; at 100.0 µM 97% | [10]; at 100.0 µM 94% | [11]; at 100.0 µM 97% | [12]; at 100.0 µM 97% | [13]; at 100.0 µM 97% | [14]; [17] 88% | [15]; at 100.0 µM 96%

Cc1ccnc(NS(=O)(=O)c2ccc(Nc3c4ccccc4nc4ccccc34)cc2)n1
inactive: [1]; at 1.2 µM 14% | [1]; at 3.7 µM 20% | [1]; at 11.0 µM 21% | [1]; at 33.0 µM 48% | [2]; at 1.2 µM 30% | [2]; at 3.7 µM 41% | [2]; at 11.0 µM 64% | [3]; at 1.2 µM 37% | [3]; at 3.7 µM 33% | [3]; at 11.0 µM 54% | [3]; at 33.0 µM 66% | [4]; at 1.2 µM 50% | [5]; at 1.2 µM 18% | [5]; at 3.7 µM 32% | [5]; [16] 15% | [5]; at 11.0 µM 45% | [6]; at 1.2 µM 10% | [6]; at 3.7 µM 10% | [6]; at 11.0 µM 26% | [6]; at 33.0 µM 58% | [7]; [16] 14% | [8]; at 1.2 µM 13% | [8]; at 3.7 µM 1% | [8]; at 11.0 µM 14% | [8]; at 33.0 µM 39% | [8]; at 100.0 µM 60% | [9]; [16] 17% | [9]; [17] 35% | [9]; at 50.0 µM 35.5% | [10]; at 1.2 µM -12% | [10]; at 3.7 µM -21% | [10]; [16] 26% | [10]; at 11.0 µM -20% | [10]; at 33.0 µM 30% | [10]; [17] 44% | [10]; at 100.0 µM 63% | [11]; at 1.2 µM -10% | [11]; at 3.7 µM -18% | [11]; at 11.0 µM -3% | [11]; at 33.0 µM 44% | [12]; at 1.2 µM 37% | [12]; at 3.7 µM 33% | [12]; at 11.0 µM 54% | [12]; at 33.0 µM 66% | [13]; at 1.2 µM 24% | [13]; at 3.7 µM 26% | [13]; at 11.0 µM 43% | [13]; at 33.0 µM 69% | [14]; [16] 26% | [14]; at 50.0 µM 37.7% | [15]; at 1.2 µM 16% | [15]; at 3.7 µM 19% | [15]; at 11.0 µM 36% | [15]; at 33.0 µM 65%
active: [1]; at 100.0 µM 76% | [2]; at 33.0 µM 73% | [2]; at 100.0 µM 74% | [3]; at 100.0 µM 84% | [4]; at 3.7 µM 79% | [4]; [16] 77% | [4]; at 11.0 µM 90% | [4]; at 33.0 µM 91% | [4]; [17] 90% | [4]; at 50.0 µM 84.8% | [4]; at 100.0 µM 88% | [5]; at 33.0 µM 76% | [5]; [17] 77% | [5]; at 50.0 µM 71.2% | [5]; at 100.0 µM 83% | [6]; at 100.0 µM 81% | [7]; [17] 74% | [7]; at 50.0 µM 77.6% | [10]; at 50.0 µM 76.2% | [11]; at 100.0 µM 74% | [12]; at 100.0 µM 84% | [13]; at 100.0 µM 86% | [14]; [17] 74% | [15]; at 100.0 µM 79%
